Screening results from PubChem.
SRC1 TRFRET art = TR-FRET artefact, counter-screen to PPARgamma/SRC-1 agonist assay; TR-FRET detection artefact counter-screen, emission ratio; stronger effect = higher value; TR-FRET ratio at 8 µM; actives 0.34% (n = 99,000); AID 1051; in the data active = TR-FRET ratio above about 2300
PPARg SRC-2 ag = promotes SRC-2 coactivator recruitment by human PPARgamma | P37231 | activation, % at 8 µM | actives 0.34% (n = 200,000) | PPARgamma LBD-SRC-2 recruitment, biochemical;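 note: 0% = vehicle and 100% = reference agonist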
Target sequence (P37231 whole entry, looked up, the tested form may be a part): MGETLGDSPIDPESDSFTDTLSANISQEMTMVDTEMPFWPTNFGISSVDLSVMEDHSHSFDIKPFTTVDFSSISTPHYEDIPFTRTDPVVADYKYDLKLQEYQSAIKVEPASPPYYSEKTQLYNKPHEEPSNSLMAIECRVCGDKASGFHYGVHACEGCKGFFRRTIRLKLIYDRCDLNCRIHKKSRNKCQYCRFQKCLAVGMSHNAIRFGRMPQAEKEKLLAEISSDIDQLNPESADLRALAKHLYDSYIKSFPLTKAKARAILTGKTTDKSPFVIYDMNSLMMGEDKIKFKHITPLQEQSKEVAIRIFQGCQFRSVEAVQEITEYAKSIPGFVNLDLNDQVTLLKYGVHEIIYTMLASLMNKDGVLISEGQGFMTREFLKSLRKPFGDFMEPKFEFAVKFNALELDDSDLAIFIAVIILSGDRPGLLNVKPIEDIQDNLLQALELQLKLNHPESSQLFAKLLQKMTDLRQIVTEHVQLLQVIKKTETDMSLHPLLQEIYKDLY
PPARg SRC3 recr = PPARgamma-driven SRC-3 recruitment agonism. biochemical PPARgamma/SRC-3 coactivator recruitment assay. activation, % at 8 µM. actives 0.26% (n = 200,000); in the data active = activation above about 23%;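 note: 0% = DMSO and 100% = reference agonist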
SRC2 TRFRET art = flags TR-FRET format artefacts in PPARgamma SRC-2 recruitment agonist screen. TR-FRET ratio at 8 µM. TR-FRET artefact counter-screen; stronger effect = higher value. actives 0.4% (n = 200,000); in the data active = TR-FRET ratio above about 2000
SRC3 TRFRET art = flags TR-FRET format artefacts in PPARgamma SRC-3 recruitment agonist screen; TR-FRET artefact counter-screen, PPARgamma/SRC-3 format; stronger effect = higher value; TR-FRET ratio at 8 µM; actives 0.39% (n = 99,000); in the data active = TR-FRET ratio above about 2000
PPARg SRC1 recr = promotes SRC-1 coactivator recruitment by human PPARgamma; actives 0.41% (n = 200,000); PPARgamma-SRC-1 coactivator recruitment biochemical assay; P37231; activation, % at 8 µM; AID 631; in the data active = activation above about 19%;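 note: 0% = DMSO and 100% = reference agonist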
PPARg SRC2 conf = human PPARgamma SRC-2 recruitment agonism, confirmation; AID 1297; biochemical SRC-2 recruitment by PPARgamma; shares compounds with PPARg SRC3 recr; actives 52% (n = 790); activation, % at 8 µM;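 note: 0% = vehicle alone and 100% = reference agonist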
PPARg SRC1 ag = human PPARgamma SRC-1 recruitment agonism, confirmation; shares compounds with PPARg SRC3 recr; PPARgamma–SRC-1 coactivator recruitment biochemical assay; activation, % at 8 µM; actives 43% (n = 790); AID 1300; in the data active = activation above about 20%;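 note: 0% = vehicle wells and 100% = reference agonist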
PPARg SRC3 conf = human PPARgamma SRC-3 recruitment agonism, confirmation | shares compounds with PPARg SRC3 recr | biochemical PPARgamma-SRC-3 coactivator recruitment, agonist mode | activation, % at 8 µM | actives 29% (n = 790) | AID 1301; in the data active = activation above about 24%;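 note: 0% = vehicle wells and 100% = reference agonist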
* hit, by the source's call; . = no result shown. Hits are enriched below; roughly 0.9% of the tested compounds scored in any of these assays. Cut-off read from the data, not from the text of the source, unless noted: active = activation above about 22%; inactive = the rest.

SMILES	SRC1 TRFRET art	PPARg SRC-2 ag	PPARg SRC3 recr	SRC2 TRFRET art	SRC3 TRFRET art	PPARg SRC1 recr	PPARg SRC2 conf	PPARg SRC1 ag	PPARg SRC3 conf
O=C(Cc1ccc([N+](=O)[O-])cc1)Nc1ccc(O)cc1C(=O)O	1702	5	0	1681	1548	-4	.	.	.
CCOC(=O)/C=C1\SCC(=O)N1CC(=O)NC(C)c1ccc(F)cc1 (configuration not stated)	1800	-4	1	1678	1617	-1	.	.	.
Cc1cc2c(cc(C(=O)OC(C(=O)NCc3ccco3)C(C)C)n2C)o1 (configuration not stated)	.	10	1	1764	.	-4	.	.	.
CCCCOC(=O)C(C)Nc1n[nH]c(=S)[nH]c1=O (configuration not stated)	.	21	26*	1892	.	14	27*	27*	16
COc1cccc(NC(=S)N2CCn3c(nc4ccccc43)C2)c1	1775	12	-2	1921	1422	1	.	.	.
CSc1ccccc1-c1nnc(-c2ccccc2)o1	.	0	9	1741	.	0	.	.	.
O=C(Nc1nc(=O)c2ccccc2s1)c1ccc(Cl)cc1	.	6	16	1596	.	20*	11	11	8
O=C1NC(c2ccccc2)C(C(=O)c2cccs2)=C1O (configuration not stated)	.	10	14	1704	.	20*	10	8	7
CSCCNC(=O)c1cccc(Cl)c1	1660	-3	-4	1579	1317	-6	.	.	.
CCOc1ccccc1NC(=O)CSc1ncnc2c1oc1ccccc12	.	6	0	1627	.	11	.	.	.
CC(C)C1CC(CCN)(Cc2ccccc2)CCO1 (configuration not stated)	1645	-1	-3	1399	1653	-2	.	.	.
C=CCn1c(=S)[nH]c2scc(-c3ccc(C)o3)c2c1=O	2448*	15	24*	2125*	2146*	25*	21	15	16
CN(c1ccccc1)c1ccc(/C=N/N2CCOCC2)cc1	1767	4	-1	1426	1494	0	.	.	.
NCCc1c(-c2ccccc2)n(-c2ccccc2)c2ccccc12	1815	5	4	1519	1720	4	.	.	.
CCCCC(=O)N/N=C(/C)C1=C(C)C(C)(C)OC1=O	1547	-4	1	1581	1522	-3	.	.	.
CC(C)c1[nH]nc2c1C(Cc1ccccc1)C(C#N)=C(N)O2 (configuration not stated)	.	8	-7	1603	.	19*	7	4	4
O=C(COC(=O)c1ccc(Cl)s1)c1ccc[nH]1	1863	22*	7	1677	1421	11	3	3	7
COc1cc(NC(=O)c2cc3c(=O)n(C)c4ccccc4c3n2C)cc(OC)c1OC	.	11	28*	1684	.	22*	7	5	4
Cc1cc2c(N=O)c(NO)ccc2[nH]1	.	15	30*	1595	.	17	6	9	4
CCOc1cccc(C(=O)Nc2nnc(-c3ccco3)s2)c1	.	17	17	1945	.	22*	20	17	15
OCCC1CN(C2CCN(c3ccccc3)CC2)CCN1Cc1ccc(F)c(F)c1 (configuration not stated)	1815	7	2	1368	1639	6	.	.	.
COc1ccccc1-c1n[nH]c(=S)n1N	1712	2	4	1698	1623	11	.	.	.
CSc1ccc(/C=C/C(=O)c2ccc(NC(=O)C(C)C)cc2)cc1	.	8	0	1546	.	-5	.	.	.
CCN(CC)c1ccc(/C=C2\CCC(/C=N/NC(=O)c3ccc(=O)n(C)c3)=C2N2CCOCC2)cc1	1517	4	-4	1440	1437	1	.	.	.
CCC(/C=C1\Sc2ccc(OC)cc2N1CCO)=C\c1sc2ccc(OC)cc2[n+]1CCO	2291	19	19	1865	1991	23*	13	3	8
SMILES	SRC1 TRFRET art	PPARg SRC-2 ag	PPARg SRC3 recr	SRC2 TRFRET art	SRC3 TRFRET art	PPARg SRC1 recr	PPARg SRC2 conf	PPARg SRC1 ag	PPARg SRC3 conf
CC1=C(C(=O)Nc2cccc(F)c2)C(c2ccsc2)C2=C(CC(C)(C)CC2=O)N1 (configuration not stated)	1841	-3	-5	1582	1507	-1	.	.	.
CCOC(=O)c1c(NC(=S)Nc2ccc(Cl)cc2)sc(C)c1C	.	4	2	1461	.	2	.	.	.
Clc1ccc2nc(-c3ccc4c(c3)OCO4)cn2c1	1809	2	4	1519	1526	1	.	.	.
O=C1c2ccccc2C(=O)N1c1cccc(-c2csc(Nc3ccc4c(c3)OCO4)n2)c1	2024	26*	12	1630	1746	19	14	12	8
Cc1cc2nc(-c3ccc(SCc4ccccc4C#N)nc3)[nH]c2cc1C	.	59*	46*	2284*	.	36*	32*	20*	20
CC(C)CSC1=NSC2=NC(=O)/C(=C\c3coc4ccccc4c3=O)C(=N)N12	1912	5	12	1797	1817	7	.	.	.
CN(C)/C=C1\C(=O)N(C)N=C1C(F)(F)F	1832	-7	7	1663	1680	4	.	.	.
C=CCSC1=Nc2sccc2C2=NC(=O)CN12	.	23*	11	1562	.	13	9	8	7
COC(=O)c1ccncc1C(=O)Nc1ccc(F)cc1	1598	4	2	1556	1493	-6	.	.	.
COC12NC(=O)N(C)C1(OC)C(=O)N(C)C(=O)N2C (configuration not stated)	1860	6	4	1601	1443	4	.	.	.
Cc1ccc(C(=O)N/C(=C/c2ccccc2)C(=O)NCC2CCCO2)cc1 (configuration not stated)	2130	4	1	1618	1769	-1	.	.	.
CSc1oc(-c2ccccc2)nc1C(N)=O	.	19	30*	1911	.	18	27*	18	17
Cc1ccc2nc(NC(=O)CSc3ncnc4c3oc3ccccc34)sc2c1	.	10	14	1748	.	30*	33*	22*	19
c1csc(-c2csc(-c3cccs3)n2)c1	.	8	7	1741	.	16	.	.	.
CCn1c(=O)cc(SCC(=O)N2CCN(c3ccccn3)CC2)c2ccccc21	3018*	35*	21	2505*	2355*	39*	50*	34*	34*
O=C(c1ccccc1-c1ncc[nH]1)N1CCc2c([nH]c3ccccc23)C1c1ccccn1 (configuration not stated)	1420	0	0	1397	1452	5	.	.	.
CCN(CC)c1ccc(NC(=O)c2cnn(CC)c2)cc1	.	22*	27*	1842	.	12	-2	-4	0
Cc1c(C(=O)/C=C/c2cccs2)oc2ccc(F)cc12	.	14	24	2116*	.	28*	11	9	7
COc1ccc(Nc2cc(C)c3ccccc3n2)cc1	1815	-3	-2	1594	1923	13	.	.	.
